Reference: PubChem BioAssay (EPA / NIEHS)
Results filed as inconclusive are left out. Activity calls are given as the source filed them. The calls were made as follows, unless noted: active = hit-call score of the fitted dose curve at least 0.9, where 1 is the maximum; inconclusive = response in the unintended direction; inactive = score below 0.9.

Assays:
[1] = ATG_TAL_CIS: Attagene CIS-FACTORIAL HepG2 Assay for human TAL Basal Promoter (AID 2282966; active = hit-call score of the fitted dose curve at least 0.9, where 1 is the maximum; inactive = score below 0.9;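 also: background control endpoint measuring basal TAL promoter reporter mRNA not a specific factor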); settings: HepG2 Attagene cis-factorial TAL promoter reporter; actives raise or lower the signal
Summary of the method: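 HepG2 cells were transiently transfected with promoter-driven multiplexed reporter units and dosed for 24 h. Reporter mRNA was measured by RT-PCR with capillary electrophoresis fluorescence; bidirectional fits used DMSO as baseline, serving as a background control.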

[2] = ATG_TGFb_CIS: Attagene CIS-FACTORIAL HepG2 Assay for human Transforming Growth Factor (TGF) (AID 2282967; active = hit-call score of the fitted dose curve at least 0.9, where 1 is the maximum; inactive = score below 0.9); settings: HepG2 Attagene CIS TGFb reporter, mRNA transcription; actives raise or lower the signal
Summary of the method: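 Transient MRTU transfection of HepG2 (FuGene 6). Dose 24 h. TriZol RNA, oligo(dT) RT, PCR, 6-FAM primer extension, HpaI cut, CE. Bidirectional fit, DMSO = baseline.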

[3] = ATG_VDRE_CIS: Attagene CIS-FACTORIAL HepG2 Assay for human Vitamin D Receptor Element (VDRE) (AID 2282968; active = hit-call score of the fitted dose curve at least 0.9, where 1 is the maximum; inactive = score below 0.9); settings: HepG2 VDRE cis-reporter transcription, actives raise or lower the signal
Summary of the method: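 Transiently transfected HepG2 cells carrying cis-regulated reporter transcription units were exposed for 24 h. Reporter mRNA was measured by RT-PCR with fluorescent labelling and capillary electrophoresis, and fitted in both directions against DMSO.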

[4] = target: Nuclear receptor subfamily 1 group I member 3 (Homo sapiens) (UniProt Q14994); test: ATG_CAR_TRANS: Attagene TRANS-FACTORIAL HepG2 Assay for human Constitutive Androstane Receptor (CAR) (AID 2282969); settings: HepG2 Attagene TRANS-FACTORIAL CAR reporter;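 also: activators raise reporter mRNA above DMSO so AC50 marks induction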
Chain of Nuclear receptor subfamily 1 group I member 3 (Homo sapiens) (Q14994 whole entry, looked up, the tested form may be a part): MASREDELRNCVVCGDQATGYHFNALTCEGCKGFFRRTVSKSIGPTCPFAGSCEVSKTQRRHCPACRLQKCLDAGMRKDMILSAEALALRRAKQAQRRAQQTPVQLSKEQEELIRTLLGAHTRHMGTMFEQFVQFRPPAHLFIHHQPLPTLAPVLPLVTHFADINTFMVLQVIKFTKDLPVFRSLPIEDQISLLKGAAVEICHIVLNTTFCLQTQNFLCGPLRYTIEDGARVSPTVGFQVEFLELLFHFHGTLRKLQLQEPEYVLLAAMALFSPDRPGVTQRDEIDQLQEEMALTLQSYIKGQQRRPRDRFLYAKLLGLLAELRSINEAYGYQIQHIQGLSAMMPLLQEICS
Summary of the method: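 HepG2 cells transiently transfected with GAL4-UAS reporter units; TRANS format reads activity of exogenous chimeric NR-Gal4 protein. After 24 h dosing, reporter mRNA quantified by RT-PCR, 6-FAM labelling and capillary electrophoresis; gain of signal fitted against DMSO.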

[5] = target: X-box-binding protein 1 (Homo sapiens) (UniProt P17861); test: ATG_Xbp1_CIS: Attagene CIS-FACTORIAL HepG2 Assay for human X-box Binding Protein 1 (XBP1) (AID 2282972; active = hit-call score of the fitted dose curve at least 0.9, where 1 is the maximum; inactive = score below 0.9); settings: HepG2 XBP1 cis-element reporter, Attagene multiplex; actives raise or lower the signal
Chain of X-box-binding protein 1 (Homo sapiens) (P17861 whole entry, looked up): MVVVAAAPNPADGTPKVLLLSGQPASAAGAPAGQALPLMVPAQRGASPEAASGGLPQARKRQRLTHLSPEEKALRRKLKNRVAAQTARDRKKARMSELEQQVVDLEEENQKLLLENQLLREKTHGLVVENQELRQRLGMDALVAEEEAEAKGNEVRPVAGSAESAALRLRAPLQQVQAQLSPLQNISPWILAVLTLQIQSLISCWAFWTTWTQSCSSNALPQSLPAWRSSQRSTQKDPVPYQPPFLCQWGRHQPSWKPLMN
Summary of the method: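 HepG2 cells transiently transfected with multiple cis-element reporter units report endogenous TF activity; 24 h exposure, then reporter mRNA measured by RT-PCR, 6-FAM labelling, HpaI digestion and capillary electrophoresis. Bidirectional fitting versus DMSO.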

[6] = ATG_Hpa5_TRANS: Attagene TRANS-FACTORIAL HepG2 Assay for human GAL4-Hpa5 Hepatocyte Transcription Factor Basal Promoter (AID 2282975); settings: HepG2 Attagene GAL4-Hpa5 transcription reporter;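 also: hits are increases in reporter mRNA over DMSO baseline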
Summary of the method: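 Basal-promoter GAL4 background control within the HepG2 trans-factorial panel of transiently transfected reporter units. Reporter mRNA is measured 24 h after dosing by RT-PCR and capillary electrophoresis, fitted for gain of signal versus DMSO.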

[7] = ATG_GAL4_TRANS: Attagene TRANS-FACTORIAL HepG2 Assay for GAL4 (Internal Marker) (AID 2282976); settings: HepG2 Attagene TRANS GAL4 internal marker reporter
Summary of the method: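 HepG2 cells transiently transfected with multiplexed GAL4-UAS reporter constructs were dosed for 24 h. Reporter mRNA was measured by RT-PCR, 6-FAM primer extension, HpaI digestion and capillary electrophoresis, and gain of signal was fitted relative to DMSO.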

[8] = target: Oxysterols receptor LXR-alpha (Homo sapiens) (UniProt Q13133); test: ATG_LXRa_TRANS: Attagene TRANS-FACTORIAL HepG2 Assay for human Liver X Receptor alpha (LXRa) (AID 2282980); settings: HepG2 Attagene TRANS reporter, LXRa transactivation
Chain of Oxysterols receptor LXR-alpha (Homo sapiens) (Q13133 whole entry, looked up, the tested form may be a part): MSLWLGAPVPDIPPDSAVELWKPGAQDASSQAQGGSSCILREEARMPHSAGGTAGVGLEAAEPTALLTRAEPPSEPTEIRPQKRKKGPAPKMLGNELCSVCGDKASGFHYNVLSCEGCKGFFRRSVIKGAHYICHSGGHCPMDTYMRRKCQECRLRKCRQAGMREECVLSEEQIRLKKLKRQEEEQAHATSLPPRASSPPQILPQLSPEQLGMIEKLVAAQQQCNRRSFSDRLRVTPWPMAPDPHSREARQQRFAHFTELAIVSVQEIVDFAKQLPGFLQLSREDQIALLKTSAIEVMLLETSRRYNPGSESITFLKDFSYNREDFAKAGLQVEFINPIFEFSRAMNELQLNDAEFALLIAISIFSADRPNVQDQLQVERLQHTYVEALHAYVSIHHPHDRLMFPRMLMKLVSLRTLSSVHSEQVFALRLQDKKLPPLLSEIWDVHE
Summary of the method: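 HepG2 cells were transiently transfected with multiplexed reporter units driven by chimeric LXRa–GAL4 fusion proteins, then dosed for 24 h. Reporter mRNA was quantified by RT-PCR, fluorescent labelling and capillary electrophoresis; gain of signal fitted against DMSO baseline.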

[9] = ATG_M_06_TRANS: Attagene TRANS-FACTORIAL HepG2 Assay for M06 Transcription Factor (Internal Marker) (AID 2282983); settings: HepG2 Attagene TRANS M06 internal marker reporter;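 also: reporter transcript level by RT-PCR then capillary electrophoresis fluorescence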
Summary of the method: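 HepG2 cells transiently transfected with multiplexed GAL4-UAS reporter transcription units; after 24 h compound exposure, reporter mRNA measured by RT-PCR, FAM-labelled primer extension, HpaI digestion and capillary electrophoresis. Gain-of-signal fitted versus DMSO baseline; background control readout.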

[10] = ATG_M_32_TRANS: Attagene TRANS-FACTORIAL HepG2 Assay for M32 Transcription Factor (Internal Marker) (AID 2282984); settings: HepG2 Attagene TRANS M32 internal marker reporter
Summary of the method: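 HepG2 cells transiently transfected with GAL4-UAS reporter units, dosed for 24 hours. Reporter mRNA quantified by RT-PCR, 6-FAM labelling, HpaI digestion and capillary electrophoresis; internal-marker signal fitted upward relative to DMSO.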

[11] = target: Nuclear receptor subfamily 4 group A member 2 (Homo sapiens) (UniProt P43354); test: ATG_NURR1_TRANS: Attagene TRANS-FACTORIAL HepG2 Assay for human Nuclear Receptor Related Protein 1 (NURR1) (AID 2282985); settings: HepG2 Attagene TRANS reporter, mRNA readout
Chain of Nuclear receptor subfamily 4 group A member 2 (Homo sapiens) (P43354 whole entry, looked up, the tested form may be a part): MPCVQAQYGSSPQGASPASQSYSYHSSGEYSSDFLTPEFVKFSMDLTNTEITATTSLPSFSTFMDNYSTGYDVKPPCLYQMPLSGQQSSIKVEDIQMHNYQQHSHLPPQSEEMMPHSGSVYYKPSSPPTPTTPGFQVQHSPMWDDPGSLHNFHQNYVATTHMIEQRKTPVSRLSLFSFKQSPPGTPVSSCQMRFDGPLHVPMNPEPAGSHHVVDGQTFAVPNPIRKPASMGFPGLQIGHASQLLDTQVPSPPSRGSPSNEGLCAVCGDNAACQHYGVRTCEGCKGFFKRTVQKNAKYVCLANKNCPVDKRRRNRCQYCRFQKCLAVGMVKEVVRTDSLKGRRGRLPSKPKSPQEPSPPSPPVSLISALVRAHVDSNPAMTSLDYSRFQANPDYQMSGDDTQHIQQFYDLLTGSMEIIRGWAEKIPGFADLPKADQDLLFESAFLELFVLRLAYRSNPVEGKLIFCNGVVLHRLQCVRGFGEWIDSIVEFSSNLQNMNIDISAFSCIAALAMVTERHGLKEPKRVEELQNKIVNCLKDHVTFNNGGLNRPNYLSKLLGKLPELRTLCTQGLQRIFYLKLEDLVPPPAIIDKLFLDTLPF
Summary of the method: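 HepG2 cells transiently transfected with NURR1-Gal4 chimera and GAL4-UAS reporter units; after 24 hr compound exposure, reporter mRNA quantified by RT-PCR and capillary electrophoresis; gain of signal fitted against DMSO.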

[12] = target: Transcriptional activator Myb (Homo sapiens) (UniProt P10242); test: ATG_Myb_CIS: Attagene CIS-FACTORIAL HepG2 Assay for human Myeloblastosis (Myb) Proto-Oncogene Transcription Factor (AID 2282986; active = hit-call score of the fitted dose curve at least 0.9, where 1 is the maximum; inactive = score below 0.9); settings: HepG2 Attagene CIS-FACTORIAL Myb reporter transcription; actives raise or lower the signal
Chain of Transcriptional activator Myb (Homo sapiens) (P10242 whole entry, looked up): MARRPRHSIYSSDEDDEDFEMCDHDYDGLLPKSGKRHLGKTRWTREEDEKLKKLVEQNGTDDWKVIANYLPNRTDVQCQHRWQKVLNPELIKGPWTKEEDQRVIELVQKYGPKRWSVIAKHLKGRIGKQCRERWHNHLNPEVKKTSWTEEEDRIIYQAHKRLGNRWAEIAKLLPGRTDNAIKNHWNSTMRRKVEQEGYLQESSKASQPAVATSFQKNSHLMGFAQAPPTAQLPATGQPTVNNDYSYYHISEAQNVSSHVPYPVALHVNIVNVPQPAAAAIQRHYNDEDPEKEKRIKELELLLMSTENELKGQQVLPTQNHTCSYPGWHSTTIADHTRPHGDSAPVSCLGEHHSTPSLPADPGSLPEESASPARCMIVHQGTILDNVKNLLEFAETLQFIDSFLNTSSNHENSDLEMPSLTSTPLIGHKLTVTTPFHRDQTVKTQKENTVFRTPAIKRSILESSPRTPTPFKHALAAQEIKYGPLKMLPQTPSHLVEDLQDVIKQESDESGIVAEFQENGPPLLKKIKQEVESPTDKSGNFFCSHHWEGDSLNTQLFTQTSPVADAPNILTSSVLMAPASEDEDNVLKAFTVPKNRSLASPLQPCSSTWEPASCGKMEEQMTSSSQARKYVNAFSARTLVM
Summary of the method: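 After 24 h of compound dosing, total RNA from transfected HepG2 cells is reverse-transcribed and the reporter sequences amplified, labeled and separated by capillary electrophoresis. Values come from bidirectional fitting against DMSO.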

[13] = target: Estrogen-related receptor gamma (Homo sapiens) (UniProt P62508); test: ATG_ERRg_TRANS: Attagene TRANS-FACTORIAL HepG2 Assay for human Estrogen-Related Receptor gamma (ERRg) (AID 2282977); settings: HepG2 Attagene TRANS reporter, ERRg transactivation;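 also: hits increase reporter signal over DMSO so potencies reflect activators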
Chain of Estrogen-related receptor gamma (Homo sapiens) (P62508 whole entry, looked up, the tested form may be a part): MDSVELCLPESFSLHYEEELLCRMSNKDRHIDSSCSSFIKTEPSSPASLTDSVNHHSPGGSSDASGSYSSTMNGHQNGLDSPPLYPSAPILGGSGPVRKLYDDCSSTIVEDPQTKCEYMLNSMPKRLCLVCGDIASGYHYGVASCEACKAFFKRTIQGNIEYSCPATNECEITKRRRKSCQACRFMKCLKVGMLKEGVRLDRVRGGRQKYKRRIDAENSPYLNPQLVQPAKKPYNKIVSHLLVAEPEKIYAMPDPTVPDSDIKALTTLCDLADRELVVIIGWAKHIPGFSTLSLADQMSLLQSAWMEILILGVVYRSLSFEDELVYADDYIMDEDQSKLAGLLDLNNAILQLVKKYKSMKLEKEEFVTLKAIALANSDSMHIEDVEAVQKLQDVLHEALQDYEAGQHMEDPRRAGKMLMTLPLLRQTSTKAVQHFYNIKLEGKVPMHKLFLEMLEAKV
Summary of the method: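 HepG2 cells transiently transfected with multiplexed GAL4-UAS reporter units driven by chimeric NR-Gal4 proteins; 24 h exposure. Reporter mRNA quantified by RT-PCR, fluorescent labelling, HpaI digestion and capillary electrophoresis; gain of signal vs DMSO.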

[14] = target: Estrogen receptor (Homo sapiens) (UniProt P03372); test: ATG_ERa_TRANS: Attagene TRANS-FACTORIAL HepG2 Assay for human Estrogen Receptor alpha (ERa) (AID 2282970); settings: HepG2 Attagene TRANS ERa GAL4 reporter, mRNA
Chain of Estrogen receptor (Homo sapiens) (P03372 whole entry, looked up, the tested form may be a part): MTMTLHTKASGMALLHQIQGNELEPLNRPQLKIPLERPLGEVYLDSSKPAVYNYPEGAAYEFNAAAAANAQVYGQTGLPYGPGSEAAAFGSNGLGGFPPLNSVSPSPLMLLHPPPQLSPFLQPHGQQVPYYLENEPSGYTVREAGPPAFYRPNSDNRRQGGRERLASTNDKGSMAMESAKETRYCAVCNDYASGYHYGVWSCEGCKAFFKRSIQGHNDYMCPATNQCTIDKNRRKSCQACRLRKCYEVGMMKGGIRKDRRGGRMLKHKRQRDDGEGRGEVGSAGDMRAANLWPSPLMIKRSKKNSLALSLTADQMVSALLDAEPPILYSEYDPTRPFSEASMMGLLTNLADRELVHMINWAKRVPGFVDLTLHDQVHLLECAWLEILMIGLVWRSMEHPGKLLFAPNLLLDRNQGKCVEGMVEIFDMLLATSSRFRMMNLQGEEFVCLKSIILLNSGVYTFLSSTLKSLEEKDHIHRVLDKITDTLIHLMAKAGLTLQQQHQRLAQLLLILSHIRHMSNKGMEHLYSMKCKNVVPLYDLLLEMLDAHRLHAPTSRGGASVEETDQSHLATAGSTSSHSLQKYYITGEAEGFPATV
Summary of the method: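 HepG2 cells transiently transfected with multiplexed GAL4-UAS reporter units; ERa activity read via exogenous chimeric NR-Gal4 protein. After 24 hour compound exposure, reporter mRNA measured by RT-PCR with 6-FAM labelling and capillary electrophoresis; gain-of-signal fitted relative to DMSO.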

[15] = target: Steroid hormone receptor ERR1 (Homo sapiens) (UniProt P11474); test: ATG_ERRa_TRANS: Attagene TRANS-FACTORIAL HepG2 Assay for human Estrogen-Related Receptor alpha (ERRa) (AID 2282971); settings: HepG2 Attagene TRANS reporter, ERRa transactivation
Chain of Steroid hormone receptor ERR1 (Homo sapiens) (P11474 whole entry, looked up, the tested form may be a part): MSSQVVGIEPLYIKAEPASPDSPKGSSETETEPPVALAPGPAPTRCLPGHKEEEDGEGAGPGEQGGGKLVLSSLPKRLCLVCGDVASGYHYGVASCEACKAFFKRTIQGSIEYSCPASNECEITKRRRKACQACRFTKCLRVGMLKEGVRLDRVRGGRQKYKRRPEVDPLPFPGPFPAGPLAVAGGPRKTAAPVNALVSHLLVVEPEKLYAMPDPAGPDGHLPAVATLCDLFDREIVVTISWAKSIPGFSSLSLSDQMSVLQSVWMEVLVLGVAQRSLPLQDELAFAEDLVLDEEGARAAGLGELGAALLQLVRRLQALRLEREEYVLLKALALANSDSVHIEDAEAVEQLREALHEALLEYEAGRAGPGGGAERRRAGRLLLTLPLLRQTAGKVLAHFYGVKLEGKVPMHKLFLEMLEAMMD
Summary of the method: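 HepG2 cells transiently transfected with multiplexed GAL4-UAS reporter units reading chimeric ERRa-Gal4 activity; 24 h compound exposure. Reporter mRNA measured by RT-PCR, 6-FAM labelling, HpaI digest and capillary electrophoresis; gain of signal fitted versus DMSO baseline.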

[16] = target: Bile acid receptor (Homo sapiens) (UniProt Q96RI1); test: ATG_FXR_TRANS: Attagene TRANS-FACTORIAL HepG2 Assay for Farnesoid X Receptor (FXR) (AID 2282979); settings: HepG2 Attagene TRANS FXR-GAL4 reporter transcription;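 also: hits raise reporter mRNA above DMSO so AC50 marks FXR activation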
Chain of Bile acid receptor (Homo sapiens) (Q96RI1 whole entry, looked up, the tested form may be a part): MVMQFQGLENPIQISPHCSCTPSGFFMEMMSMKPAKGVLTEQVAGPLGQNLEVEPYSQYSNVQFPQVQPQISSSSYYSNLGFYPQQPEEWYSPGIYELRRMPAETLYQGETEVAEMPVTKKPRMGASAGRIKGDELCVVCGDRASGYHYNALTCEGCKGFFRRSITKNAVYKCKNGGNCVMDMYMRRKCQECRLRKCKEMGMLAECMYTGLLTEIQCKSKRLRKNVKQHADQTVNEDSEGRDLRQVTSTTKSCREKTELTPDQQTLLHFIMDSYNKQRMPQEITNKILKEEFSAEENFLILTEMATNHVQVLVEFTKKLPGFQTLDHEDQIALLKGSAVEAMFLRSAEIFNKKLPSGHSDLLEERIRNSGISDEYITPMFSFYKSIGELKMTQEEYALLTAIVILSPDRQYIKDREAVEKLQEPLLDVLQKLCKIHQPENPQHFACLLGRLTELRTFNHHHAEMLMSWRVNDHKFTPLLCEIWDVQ
Summary of the method: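 HepG2 cells transiently transfected with reporter constructs in which a chimeric FXR-GAL4 protein drives a GAL4-UAS reporter; 24 h compound exposure. Reporter mRNA measured by RT-PCR, FAM labelling, HpaI digestion and capillary electrophoresis; gain-of-signal versus DMSO.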

[17] = target: Oxysterols receptor LXR-beta (Homo sapiens) (UniProt P55055); test: ATG_LXRb_TRANS: Attagene TRANS-FACTORIAL HepG2 Assay for human Liver X Receptor beta (LXRb) (AID 2282981); settings: HepG2 Attagene TRANS GAL4-LXRb reporter, mRNA
Chain of Oxysterols receptor LXR-beta (Homo sapiens) (P55055 whole entry, looked up, the tested form may be a part): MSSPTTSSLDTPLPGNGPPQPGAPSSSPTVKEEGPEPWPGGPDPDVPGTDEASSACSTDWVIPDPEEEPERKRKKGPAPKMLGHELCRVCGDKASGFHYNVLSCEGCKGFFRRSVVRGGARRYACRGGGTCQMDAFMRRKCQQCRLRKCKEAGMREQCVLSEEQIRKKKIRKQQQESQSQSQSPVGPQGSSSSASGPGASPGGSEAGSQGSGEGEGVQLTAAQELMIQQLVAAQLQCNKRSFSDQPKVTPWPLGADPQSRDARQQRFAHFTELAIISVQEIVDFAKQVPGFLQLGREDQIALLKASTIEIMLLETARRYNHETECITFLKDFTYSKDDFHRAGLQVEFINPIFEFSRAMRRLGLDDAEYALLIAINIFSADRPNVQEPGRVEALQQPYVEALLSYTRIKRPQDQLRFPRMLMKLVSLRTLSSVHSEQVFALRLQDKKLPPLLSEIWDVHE
Summary of the method: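 HepG2 cells transiently transfected with GAL4-UAS reporter units for chimeric NR-Gal4 proteins, dosed for 24 h. Reporter transcripts measured by RT-PCR and capillary electrophoresis; gain-of-signal fitting relative to DMSO.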

Measured: AC50

CCC(=O)Nc1ccc(Cl)c(Cl)c1
not listed: [13] | [14] | [15] | [16] | [17]
inactive: all other assays above

CCOP(=S)(OCC)OC(Cl)C(Cl)(Cl)Cl (stereo not drawn)
active: [3] 50 µM
not listed: [7] | [14] | [15] | [16] | [17]
inactive: all other assays above

CNC(=O)ON=C(SC)C(=O)N(C)C
active: [5] 40.5 µM
inactive: [1] | [2] | [3] | [4] | [14] | [15] | [13] | [12]

CC(COc1ccc(Oc2ccccc2)cc1)Oc1ccccn1 (stereo not drawn)
active: [3] 16 µM
not listed: [6] | [7] | [9] | [14] | [16] | [17]
inactive: all other assays above

CCC(CC)Nc1c([N+](=O)[O-])cc(C)c(C)c1[N+](=O)[O-]
active: [3] 15.3 µM
not listed: [7] | [8] | [13] | [14] | [17]
inactive: all other assays above

CCCSP(=O)(OCC)Oc1ccc(Br)cc1Cl (stereo not drawn)
active: [3] 6.6 µM | [5] 1.31 µM
not listed: [7] | [13] | [14] | [15] | [17]
inactive: all other assays above

Nc1c(Cl)cc([N+](=O)[O-])cc1Cl
active: [2] 70.8 µM | [14] 50 µM | [5] 50 µM
not listed: [7] | [11]
inactive: all other assays above

CC[C@H](C)[C@H]1O[C@]2(C=C[C@@H]1C)C[C@@H]1C[C@@H](C/C=C(\C)[C@@H](O[C@H]3C[C@H](OC)[C@@H](O[C@H]4C[C@H](OC)[C@@H](NC)[C@H](C)O4)[C@H](C)O3)[C@@H](C)/C=C/C=C3\CO[C@@H]4[C@H](O)C(C)=C[C@@H](C(=O)O1)[C@]34O)O2
not listed: [7] | [9] | [11] | [13] | [15] | [16] | [17]
inactive: all other assays above
